Sampled rows, rich in hits. Any-hit rate of the full collection: about 2.4%.
POLB inh: qHTS Assay for Inhibitors of DNA Polymerase Beta. Pol beta primer extension/strand displacement, fluorescence kinetic. actives 1.3% (n = 340,000). Potency, µM (doses to about 114 µM), for inactives: top-dose activity change, negative = inhibition, most hits filed as inhibitors. P06746; also: % is scaled to controls: 0 for no effect and ±100 for the full control effect
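Homogeneous kinetic assay of primer extension and strand displacement by 10 nM Pol beta, preincubated 15 min at room temperature with compound before 50 nM substrate (final) was added. Read at 0 and 10 min; four-parameter Hill fit.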
WRN helicase inh-1: qHTS for Inhibitors of WRN Helicase. Bifunctional 3'-5' exonuclease/ATP-dependent helicase WRN (Homo sapiens), Q14191. WRN helicase unwinding, fluorescent forked duplex, kinetic. Potency, µM (top dose mostly 114 µM), without a hit: at the highest dose activity change, negative = inhibition, actives largely listed as inhibitors. actives 0.46% (n = 360,000). AID 651768, 2012; also: % is scaled to controls: 0 for no effect and ±100 for the full control effect; nearly all actives have a fitted effect of over 55% in size
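Screening of the MLSMR collection measured strand separation of a quenched forked DNA duplex (100 nM) by 20 nM WRN with 2 mM ATP, all final. Compounds were preincubated with enzyme 15 min at room temperature.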
Pol eta inh: qHTS for Inhibitors of Polymerase Eta; actives 1.2% (n = 390,000); recombinant Pol eta, fluorescent DNA replication assay; Potency, µM (top dose mostly 114 µM), for inactives: at the highest dose activity change, negative = inhibition, usual class: inhibitors; AID 588591, 2011; DNA polymerase eta (Homo sapiens), Q9Y253; also: % is scaled to controls: 0 for no effect and ±100 for the full control effect
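Pol eta at 10 nM preincubated with compounds 15 min at room temperature; reaction started with fluorescent substrate (50 nM final) and read kinetically at 0 and 10 min.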
POLI inh: qHTS for Inhibitors of Polymerase Iota; Potency, µM (top dose mostly 115 µM), inactives show top-dose activity, negative = inhibition, actives largely listed as inhibitors; AID 588590, 2011; actives 1% (n = 390,000); Pol iota fluorescent replication assay, 10 min
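Pol iota at 10 nM preincubated 15 min with compounds at room temperature; reaction started with fluorescent substrate, 50 nM final. Fluorescence read kinetically at 0 and 10 min; buffer-only wells as negative control.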
FEN1 inhibitor: qHTS Assay for the Inhibitors of Human Flap endonuclease 1 (FEN1); Potency, µM (top dose mostly 114 µM), without a hit: top-dose activity change, negative = inhibition, most hits filed as inhibitors; actives 0.35% (n = 390,000); Recombinant FEN1 flap cleavage, fluorescence, 15 min; P39748; also: % is scaled to controls: 0 for no effect and ±100 for the full control effect; nearly all actives have a fitted effect of over 65% in size
Target sequence (P39748 whole entry, looked up): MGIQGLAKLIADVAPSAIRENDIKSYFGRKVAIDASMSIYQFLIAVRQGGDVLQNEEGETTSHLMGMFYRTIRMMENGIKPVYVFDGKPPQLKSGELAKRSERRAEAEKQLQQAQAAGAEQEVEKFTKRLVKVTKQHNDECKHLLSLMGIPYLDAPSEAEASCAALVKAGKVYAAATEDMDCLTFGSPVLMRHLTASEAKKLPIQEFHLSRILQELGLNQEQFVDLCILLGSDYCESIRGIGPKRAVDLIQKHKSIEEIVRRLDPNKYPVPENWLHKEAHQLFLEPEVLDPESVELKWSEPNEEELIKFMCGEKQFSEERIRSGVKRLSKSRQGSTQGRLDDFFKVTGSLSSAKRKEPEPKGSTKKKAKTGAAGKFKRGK
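Read-out was taken twice, immediately and after 15 min, following addition of 50 nM substrate to 10 nM FEN1 that had sat with test compound for 15 min at room temperature. Curves came from a four-parameter Hill model.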
Pol kappa inh: qHTS for Inhibitors of Polymerase Kappa | DNA polymerase kappa (Homo sapiens), Q9UBT6 | purified Pol kappa, fluorescent DNA synthesis assay, 10 min | Potency, µM (top dose mostly 107 µM), for the others: at the top dose activity, negative = inhibition, usual class: inhibitors | actives 0.53% (n = 400,000); also: % is scaled to controls: 0 for no effect and ±100 for the full control effect
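Here, compound and 10 nM enzyme are combined for 15 min at room temperature; adding 50 nM substrate (final) starts DNA synthesis, tracked by fluorescence at 0 and 10 min against buffer-only wells.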
WRN helicase inh-2: qHTS for Inhibitors of WRN Helicase: Confirmatory Assay for Cherry-picked Compounds. shares compounds with WRN helicase inh-1. WRN helicase DNA unwinding, fluorescence kinetic. Potency, µM (top dose mostly 57.1 µM), for the others: at the highest dose activity, negative = inhibition, actives largely listed as inhibitors. actives 63% (n = 610). AID 720497, 2013; also: nearly all actives have a fitted effect of over 65% in size
TO displacement: qHTS for Inhibitors of WRN Helicase: Thiazole Orange DNA Binding Counterscreen | actives 10% (n = 610) | thiazole orange DNA binding displacement, fluorescence | AID 720499, 2013 | shares compounds with WRN helicase inh-1 | Potency, µM (series often up to 57.1 µM), for inactives: top-dose activity change, negative = inhibition, usual class: inhibitors;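 also: drop in dye fluorescence marks compound binding to DNA; % is scaled to controls: 0 for no effect and ±100 for the full control effect; nearly all actives have a fitted effect of over 60% in size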
BLM helicase inh: qHTS for Inhibitors of WRN Helicase: BLM Helicase Counterscreen for WRN Inhibitors; shares compounds with WRN helicase inh-1; Recombinant BLM helicase DNA unwinding, red fluorescence; Potency, µM (titrated, usually from 57.1 µM), inactives show at the highest dose activity change, negative = inhibition, actives largely listed as inhibitors; actives 60% (n = 610); also: nearly all actives have a fitted effect of over 60% in size
Numbers without * were called inactive; u = inconclusive; x = not tested or not shown; [ ] = remark or other dose. Calls follow the shape of the dose curve; as a rule, active = well fitted curve in the direction sought with a large enough effect; inconclusive = small, poorly fitted or top-dose-only effect, or another doubt; inactive = no such curve, though single readings can be large; an effect the other way counts as inactive or inconclusive. Potency is read from the fitted curve at half-maximal effect.

SMILES	POLB inh	WRN helicase inh-1	Pol eta inh	POLI inh	FEN1 inhibitor	Pol kappa inh	WRN helicase inh-2	TO displacement	BLM helicase inh
O=C(O)CCC(CP(=O)(O)O)C(=O)O (stereo not given)	x	x	x	x	x	10.7%[60.1 µM]	x	x	x
CCCCN1C(=O)/C(=C\c2ccco2)C(=O)N(CCc2ccccc2)C1=O	8.91µM*	31.6µM*	39.8µM*	u	56.2µM*	25.1µM*	u	-9.0%	21.5µM*
O=C1C(=Cc2cn(-c3ccccc3)nc2-c2ccc(OCc3ccc(Cl)cc3)cc2)SC(=S)N1CCS(=O)(=O)O	x	14.1µM*	x	x	x	x	10.8µM*	u	3.83µM*
CCN(CC)C(=O)N[C@H]1C=C2c3cccc4[nH]cc(c34)C[C@@H]2N(C)C1	x	x	x	x	x	-16.5%[12 µM]	x	x	x
COc1ccc(-n2c(/C=C3\C(=O)Nc4ccccc43)nc3ccccc3c2=O)cc1	15.0%	3.8%	-11.8%	u	1.7%	-8.0%	x	x	x
O=C1NC(=O)C(=Cc2ccccc2[N+](=O)[O-])C(=O)N1	x	39.8µM*	-4.2%	-0.6%	7.6%	-14.2%	4.8%	-2.0%	0.3%
CCCCN1C(=O)/C(=C/c2ccc(N(C)C)cc2)C(=O)N(Cc2ccco2)C1=O	22.4µM*	28.2µM*	39.8µM*	u	u	25.1µM*	u	2.8%	21.5µM*

Bioassay records (PubChem BioAssay)
